Source: ChEMBL document CHEMBL3988442, “University of Dundee, Small-Polar-MMV Screening Library” (2021)
Among all 48,000 compounds or so, about 13,000 (27%) showed an effect of 50% or more. The list shows a part of the results.

test system: Wolbachia pipientis; assay: Anti-Wolbachia Cell-Based Screen; format: functional; parameters: scale not given: in the data most compounds retested in dose-response had high values; conditions: 5 µM

Row | SMILES | Percent Effect
1 | c1ccc(CCCN2CCN(CCn3cncn3)CC2)cc1 | 3.655%
2 | O=C(c1ccco1)N1C[C@H]2CCCN(C(=O)c3ccsc3)[C@H]2C1 | -8.905%
3 | O=C(CCc1cc(O)no1)N1CCCC(COc2ccccc2F)C1 (configuration not stated) | -3.381%
4 | O=C(Nc1ccc(-c2cnc(NCCO)nc2)cc1)[C@@H]1CCCCN1 | 129.4%
5 | O=C(NCc1ccc2nonc2c1)C1CCN(C(=O)C2CCC2)CC1 | 6.946%
6 | O=C1NCCN1C1CCN(Cc2nc(-c3ccsc3)no2)CC1 | 100.1%
7 | CC(=O)NC1CCN(C(=O)Nc2cccc(C(F)(F)F)c2)CC1 | -0.6218%
8 | CC(C)Cc1noc(CN2CCC(NC(=O)c3cccs3)CC2)n1 | 5.621%
9 | Cc1ccccc1NC(=O)Nc1cc(N2CCCC2)ncn1 | -4.653%
10 | O=C(O)C(F)(F)F.O=C(c1cnccn1)N1CCOC2(CCCN(c3ncccc3F)C2)C1 (configuration not stated) | 105%
11 | CC(C)(C)C(NC(=O)CCS(C)(=O)=O)c1ccc(F)cc1F (configuration not stated) | 7.431%
12 | CN(CCN1CCOCC1)S(=O)(=O)CC1CCCC1 | -5.333%
13 | CCOC(=O)CNC(=O)C1CN(C(=O)c2cnccn2)C1 | 12.27%
14 | Cc1cnn(C2CN(Cc3nc(-c4ccco4)no3)C2)c1 | -0.024%
15 | Cc1ccsc1C(=O)N1CC[C@H]2CO[C@H](CN(C)C)[C@H]2C1.O=C(O)C(F)(F)F | 3.155%
16 | O=C(COCC1CC1)N1CCCC(n2cncn2)C1 (configuration not stated) | 10.78%
17 | COCc1nc2n(n1)CCCC2Nc1nc(C(C)C)ns1 (configuration not stated) | -13.74%
18 | CCCOc1cc(C)c2c(c1C)C[C@H]([C@H](C)C(=O)O)CC2 | -9.304%
19 | Cn1nc(C#N)c2c1CN(C(=O)c1ccco1)CCC2 | -2.9%
20 | CCCn1ncnc1C(C)NC(=O)CC1CCN(C(C)C)CC1 (configuration not stated) | -1.645%
21 | CC1(C(=O)NCc2cccc(C(F)(F)F)c2)CCOCC1 | 102.7%
22 | O=C(Cn1c(=O)n(Cc2ccco2)c2ncccc21)Nc1ccccn1 | -4.791%

Row | SMILES | Percent Effect
23 | CCOc1cc(/C=C/c2ncc(C(=O)O)s2)ccc1O | 7.127%
24 | CC(C)N(Cc1ccc(C#N)cc1)C(=O)Nc1ccccn1 | 7.153%
25 | CCN(CC)C(=O)CN1CCCC1c1nc(C)c2c(n1)N(C)C(=O)CC2 (configuration not stated) | 125.7%
26 | Cn1ccnc1CNc1c(F)cccc1-n1cccn1 | -3.206%
27 | Cc1nc(CN2CCCN(C(=O)c3ccccn3)CC2)oc1C | 3.458%
28 | CC1c2ncc(CN3CCN(C)CC3)n2CCN1Cc1ccsc1.O=C(O)C(F)(F)F.O=C(O)C(F)(F)F.O=C(O)C(F)(F)F (configuration not stated) | 104.7%
29 | CCN(C(c1cccnc1)c1ccc2c(c1)CCC2)S(C)(=O)=O (configuration not stated) | -0.855%
30 | CC(C)NC(=O)Nc1ccc2c(c1)ncn2CC(=O)NCCN(C)C | 117%
31 | O=C(CNc1ccccc1S(=O)(=O)C(F)F)NCc1ccco1 | 0.5887%
32 | O=C(CCc1cc(Br)cs1)NCCCn1ccnc1 | -0.5451%
33 | C=C(C)CNC(=O)C1CCCN(C2CCN(C(C)C)CC2)C1 (configuration not stated) | -1.601%
34 | COc1ccc(CN2CCC(c3cc(O)nc(C)n3)C2)c(OC)c1.O=C(O)CC(O)(CC(=O)O)C(=O)O (configuration not stated) | 122.8%
35 | CN(C)C(=O)c1noc2c1CN(C(=O)CCCN1CCCCC1)CC2 | -13.23%
36 | CCn1cc(CN2CCCC(COc3ccc(F)cc3)C2)cn1 (configuration not stated) | 31.54%
37 | Cc1cccc(CN(Cc2cccnc2)C2CC(C)(C)NC(C)(C)C2)n1.O=C(O)CC(O)(CC(=O)O)C(=O)O | 68.09%
38 | CCCN1CCC(Cc2noc(-c3cccnc3OC)n2)CC1 | 111%
39 | CCN(CC)C1CCN(C(=O)Nc2cc(F)c(OC)c(F)c2)C1 (configuration not stated) | -0.1207%
40 | COc1ccc(OC)c(CNCCc2cc(F)cc3c2OCOC3)c1 | 17.88%
41 | CS(=O)(=O)c1snnc1C1CCN(Cc2ccc3nccnc3c2)CC1 | 138.8%
42 | CCOCCC(=O)N1CCCC(c2ncc[nH]2)C1 (configuration not stated) | -13.21%
43 | COC(=O)c1oc(CNC(C)(C)c2ccc3c(c2)OCCO3)cc1C | -6.562%
44 | Cc1ccoc1C(=O)NCC(Cc1ccc(F)cc1)C(N)=O (configuration not stated) | 7.737%

Row | SMILES | Percent Effect
45 | Cc1noc(C(C)Nc2ccc3oc(C)nc3c2)n1 (configuration not stated) | 8.533%
46 | Cc1ccc(C(NC(=O)Cn2cc(C3CC3)nn2)C2CC2)cc1 (configuration not stated) | -17.63%
47 | Cc1ccc(CNC(=O)Cn2c(=O)c3cccnc3n2C)cc1F | 105.8%
48 | CCCn1ncc(-c2ccnc(NC3CC(C)(C)NC(C)(C)C3)n2)c1C | 10.1%
49 | Cn1cc(C(=O)CC2CCCN2C(=O)c2cncc3ccccc23)cn1 (configuration not stated) | 0.2394%
50 | CCCn1nccc1-c1nccnc1CC1CCN(C(C)=O)CC1 | 113%
51 | CCC(CC)Cn1ncc(N2CCOCC2)cc1=O | 7.831%
52 | COc1ccccc1NC(=O)C1(c2ccccc2)CCOCC1 | 98.14%
53 | Cc1ccc(N2CCN(C(=O)CCC(F)(F)F)C(C)C2)cc1 (configuration not stated) | 17.59%
54 | NC(=O)c1cnc(NC2CC2)nc1CCNC(=O)CC1CCCC1 | 144.1%
55 | CCOCc1cnc2n1CCN(Cc1nc(C)cs1)C2C.O=C(O)C(F)(F)F (configuration not stated) | -1.73%
56 | CC(C)c1nc(C2CCCN(C(=O)c3ccc4[nH]cnc4c3)C2)no1 (configuration not stated) | 1.919%
57 | O=C(C1CCCO1)N1CCc2nnc(Cn3cccc3)n2CC1 (configuration not stated) | -14.83%
58 | CCn1cc(CN2CCCN(C(=O)c3cccn3C)CC2)cn1 | 145.7%
59 | CCc1nc(C2CCCN2CC(=O)Nc2nncs2)no1 (configuration not stated) | -0.024%
60 | Cc1ccc(S(=O)(=O)NC[C@H]2OC[C@@H](NCc3cccs3)[C@@H]2O)cc1 | 7.979%
61 | Cc1nc[nH]c1CN1CCOC(c2ccc(Cl)c(Cl)c2)C1 (configuration not stated) | 1.288%
62 | Cc1c(CN2CCc3[nH]cnc3C2C2CC2)[nH]c2ccc(F)cc12 (configuration not stated) | 10.14%
63 | CCN1CCOC(CNCc2ccccn2)C1 (configuration not stated) | 1.335%
64 | CCNC(=O)NC(=O)CN(CC(C)O)c1ccccc1 (configuration not stated) | -6.081%
65 | CCOC[C@@]12CCC[C@@H]1CN(C(=O)COc1ccccc1OC)C2 | 101.3%
66 | COC(=O)C1Cc2nc[nH]c2CN1Cc1ccc(Sc2ncccn2)o1 (configuration not stated) | 2.291%

Row | SMILES | Percent Effect
67 | CCC(c1nc(C(C)C)nn1-c1ccncc1C)n1cccn1 (configuration not stated) | -1.289%
68 | Cc1noc(C)c1CN1C[C@@H]2CC[C@H](C1)N(Cc1cc(F)cc(F)c1)C2 | 3.369%
69 | CNS(=O)(=O)CCNCC1(O)CCCN(CCC2CCCCC2)C1=O (configuration not stated) | 1.698%
70 | Cc1ncsc1C(=O)Nc1ccccn1 | 113.7%
71 | Cc1nn(C)c(N(C)C)c1CNCC(O)COc1ccccc1.Cl (configuration not stated) | -3.331%
72 | O=C(O)C(F)(F)F.O=C(O)C(F)(F)F.O=C(O)C(F)(F)F.c1cncc(COCC2CN(Cc3cccnc3)Cc3ccnn3C2)c1 (configuration not stated) | 11.05%
73 | CCc1nnc(CN(C)c2cc(C)nc3c(C)c(C)nn23)o1 | 7.383%
74 | CC(C)CCN1CC2(CCN(C(=O)C3(C)CC3)CC2)OC1=O | 1.386%
75 | COc1cc(N2C[C@H]3OCC[C@H]3[C@H](C(=O)NC3CC3)C2)ncn1 | -4.655%
76 | Cc1ncsc1CCN(C)C(=O)CN1CCOC1=O | 2.507%
77 | COc1cccc(CC2CN(C(=O)c3ccnn3C)CCO2)c1 (configuration not stated) | 14.16%
78 | CCNC(=O)N1CC[C@H]2CC(=O)N(CCN3CCNC3=O)CC[C@H]2C1 | 12.62%
79 | CC(C)(CC(=O)N(CC(N)=O)C1CCCC1)c1ccccc1 | -10.15%
80 | COC(=O)C(c1cc(F)ccc1F)N(C)C(=O)c1ccnc(C)n1 (configuration not stated) | 4.378%
81 | CCOC(=O)N1CCC(NCC2CCN(c3cnn(C)c(=O)c3)C2)CC1 (configuration not stated) | -6.682%
82 | CN(C)c1ncccc1CNC(=O)N1CCN(C)c2ccccc2C1 | -11.25%
83 | Cn1ccnc1CN1CCC2(CC(=O)N(c3cccc(F)c3)C2)C1.O=C(O)C(F)(F)F (configuration not stated) | 10.35%
84 | CCn1cc(NC(=O)C2CCN(Cc3ccccc3C#N)CC2)cn1 | 4.672%
85 | Cc1ccc(S(N)(=O)=O)cc1C(=O)N1CCc2c(ncnc2N(C)C)C1 | -11.64%
86 | CCCN(CC)c1ccc(C(=O)N2CCCC2c2cnn(C)c2)cn1 (configuration not stated) | 104.2%
87 | Cc1cccc(N2CCN(S(=O)(=O)CCN)CC2)c1 | -3.019%
88 | CC1(C)CC(N2Cc3nc(N4CCOCC4)ncc3C2=O)CC(C)(C)N1 | 10.47%

Row | SMILES | Percent Effect
89 | CN(C)c1nc(NCc2ccccc2Cn2cccn2)ncc1F | 5.014%
90 | c1ccc(-n2ccc(CN3CCCCC3Cn3cncn3)n2)cc1 (configuration not stated) | 140.8%
91 | CO[C@@H]1CCN(C(=O)Cc2ccc(F)cc2)[C@@H]1Cc1cccnc1.O=C(O)C(F)(F)F | 111.8%
92 | O=C(c1ccoc1)N1CCCCC1c1nc[nH]n1 (configuration not stated) | 11.28%
93 | OCC(O)CSCc1nnc(-c2cccc(F)c2)o1 (configuration not stated) | 6.518%
94 | O=S(=O)(Nc1ccc(Oc2ccc3c(c2)OCO3)cc1)N1CCCCC1 | 108.9%
95 | CC(C)c1ncc2c(n1)CN(c1ncnc3[nH]ccc13)CC2 | 96.63%
96 | CCc1ccc(C(NC(=O)CN(C)S(C)(=O)=O)C(C)(C)C)o1 (configuration not stated) | -2.175%
97 | Cc1ccc(-c2ccnc(NC(C)c3n[nH]c(C)n3)n2)c(C)n1 (configuration not stated) | -0.9271%
98 | CC(C)C(C)N(C(=O)c1cc2c([nH]c1=O)CCCC2=O)C1CC1 (configuration not stated) | -5.669%
99 | CN(C)C(=O)N1Cc2nnn(CC3CC3)c2C(COCC2CC2)C1 (configuration not stated) | 117.2%
100 | Cc1ccc(NC(=O)C2CCc3ccccc3N2)cc1 (configuration not stated) | -1.128%
101 | CN(Cc1ccc(Cl)s1)C(=O)CN(C)C1CCc2ccccc21 (configuration not stated) | 3.858%
102 | CN(C)C(=O)c1ccc2c(c1)N(C)C(CC(=O)NCc1ncc[nH]1)CO2 (configuration not stated) | -21.18%
103 | Cc1sc(-c2ccco2)nc1C(=O)N1CCCC1Cn1cccn1 (configuration not stated) | 99.48%
104 | C[C@@H]1CN(Cc2cccc(F)c2)C[C@]12CCN(Cc1cccnc1)C2=O.O=C(O)C(F)(F)F.O=C(O)C(F)(F)F | 107.3441%
105 | c1ccc(Cc2nnc(CN3CCCCC3Cn3cncn3)o2)cc1 (configuration not stated) | 108.9%
106 | Cc1onc(N)c1S(=O)(=O)N1CCCCC1C (configuration not stated) | -5.745%
107 | CCc1ccc2nc(C)cc(C(=O)N3C[C@H]4CCC[C@@]4(CO)C3)c2c1 | -46.54%
